Inconclusive results are not listed. Activity calls are given as the source filed them. Rule for the calls, unless noted: active = hit-call score of the fitted dose curve at least 0.9, where 1 is the maximum; inactive = score below 0.9.
Tests used:
[1] = CCTE_Shafer_MEA_acute_spike_number: CCTE's Neural Acute Assay for Total Number of Spikes, Shafer Lab (AID 2284008);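 for AC50: curve fitted for decrease in spike count so AC50 reflects inhibitors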
Outline: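 Rat primary cortical neurons on 48-well MEA plates, DIV 13 or 15, at 37 C. 40 min baseline then 40 min with compound (0.03-40 uM); spikes detected at 8x rms noise, expressed as percent change from baseline.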

[2] = CCTE_Shafer_MEA_acute_firing_rate_mean: CCTE's Neural Acute Assay for Mean Firing Rate, Shafer Lab (AID 2284009);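 note: analyzed for loss of signal so actives lower firing rate relative to DMSO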
Outline: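 Rat primary cortical neurons on 48-well MEA plates, dosed at 0.03-40 uM on DIV 13 or 15; 40 min spontaneous activity recorded at 37 C before and after compound. Spike rate per electrode averaged per well, expressed as percent change from baseline.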

[3] = CCTE_Harrill_HTTr_Viability_MCF7: CCTE's 6-hour Cell Viability Assessment for the High-Throughput Transcriptomics (HTTr) Platform, in MCF-7 cells cultured in DMEM + 10% fetal bovine serum, Harrill Lab (AID 2284010)
Outline: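 Viability measured through PI dye exclusion by high-content imaging at 6 h post-dosing.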

[4] = CCTE_Harrill_HTTr_Apoptosis_MCF7: CCTE's 6-hour Apoptosis Assessment for the High-Throughput Transcriptomics (HTTr) Platform, in MCF-7 cells cultured in DMEM + 10% fetal bovine serum, Harrill Lab (AID 2284011)
Outline: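 MCF-7 cells in DMEM + 10% FBS exposed 6 h to chemicals over an eight-point dilution series. Caspase-3/7 activation imaged by high-content CellEvent Green staining; fitted bidirectionally versus DMSO.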

[5] = CCTE_Shafer_MEA_acute_burst_number: CCTE's Neural Acute Assay for Single-Electrode Bursts, Shafer Lab (AID 2284013)
Outline: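 Primary rat cortical neurons on 16-electrode MEA wells, treated on DIV 13 or 15 with compound at 0.03-40 uM. Single-electrode burst count from 40-min recordings at 37 C before and after exposure; percent change from baseline per well, DMSO negative control.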

[6] = CCTE_Shafer_MEA_acute_burst_duration_mean: CCTE's Neural Acute Assay for Mean Burst Duration, Shafer Lab (AID 2284014);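 note: hits are decreases in mean burst duration relative to DMSO controls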
Outline: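 Rat primary cortical neurons on 48-well MEA, treated at DIV 13 or 15 with 0.03-40 uM in at least 3 wells. Value is percent change in mean burst duration, comparing 40 min recordings at 37 C before and during exposure.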

[7] = CCTE_Shafer_MEA_acute_per_burst_spike_number_mean: CCTE's Neural Acute Assay for Average Number of Spikes Per Burst, Shafer Lab (AID 2284015);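 note: hits are decreases in mean spikes per burst versus baseline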
Outline: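 We recorded spontaneous network firing of rat cortical neurons for 40 min before and 40 min during exposure to compound at 0.03-40 uM, at 37 C. Spikes were detected adaptively at 8x rms noise, and the change in average spikes per burst was fitted against DMSO.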

[8] = CCTE_Shafer_MEA_acute_interburst_interval_mean: CCTE's Neural Acute Assay for Mean Interburst Interval, Shafer Lab (AID 2284016);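 note: percent change of mean interburst interval versus each well's own pre-dose baseline; curves fitted for decrease in interburst interval relative to DMSO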
Outline: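 MEA recording of spontaneous network bursting in primary rat cortical cultures; mean interburst interval was compared before and after a 40-min compound exposure (0.03-40 uM) and expressed as percent change, relative to DMSO.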

[9] = CCTE_Shafer_MEA_acute_burst_percentage_mean: CCTE's Neural Acute Assay for Percentage of Spikes in a Burst, Shafer Lab (AID 2284017);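 for AC50: curve fitted for loss of signal so potency reflects decreased burst percentage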
Outline: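 Compounds were tested at 0.03-40 uM on primary rat cortical neuron networks grown over microelectrodes, with at least three wells per compound. Spontaneous firing was recorded for 40 min before and 40 min after dosing, and the change in burst percentage was computed per well.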

[10] = CCTE_Shafer_MEA_acute_per_network_burst_spike_number_std: CCTE's Neural Acute Assay for Standard Deviation of Number of Spikes in a Network Burst, Shafer Lab (AID 2284020);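 note: fitted for decrease in spike-number SD versus DMSO so actives lower it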
Outline: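 Rat primary cortical neurons on 48-well MEA (16 electrodes/well), treated DIV 13 or 15 at 0.03-40 uM, ≥3 wells per compound. 40 min recordings at 37 C before and after dosing; value is percent change in network-burst spike-number SD, negative direction vs DMSO.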

[11] = CCTE_Shafer_MEA_acute_per_network_burst_electrodes_number_mean: CCTE's Neural Acute Assay for Mean Number of Electrodes in a Network Burst, Shafer Lab (AID 2284021);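 note: curves fitted for decreases only so hits reduce electrodes per burst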
Outline: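 Rat primary cortical neurons on 48-well MEAs, DIV 13 or 15, were treated at 0.03-40 uM. Spikes were detected at 8x rms noise and recorded at 37 C. The mean electrodes per network burst in a 40 min exposure recording was expressed as percent change from a 40 min baseline.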

[12] = CCTE_Shafer_MEA_acute_network_burst_percentage: CCTE's Neural Acute Assay for Percentage of Network Bursts, Shafer Lab (AID 2284022);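 note: curves fitted for loss so actives lower network burst percentage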
Outline: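 Rat primary cortical neuron networks on 48-well MEA plates, DIV 13 or 15, treated acutely with compound (0.03-40 uM, at least three wells). Percent of spikes within network bursts compared between 40-min recordings before and during exposure at 37 C, expressed as percent change.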

[13] = CCTE_Harrill_HTTr_CellCount_MCF7: CCTE's Cell Proliferation Assessment for the High-Throughput Transcriptomics (HTTr) Platform, Harrill Lab (AID 2284012; active = hit-call score of the fitted dose curve at least 0.9, where 1 is the maximum;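 note: count of Hoechst-stained nuclei per well by high-content imaging in MCF-7 cells; cells exposed to compound for six hours; intended direction is loss of nuclei count meaning fewer cells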)
Outline: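 Nuclei counting (Hoechst, high content imaging) in MCF-7 after a 6 h treatment at eight concentrations. Activity fitted bidirectionally, DMSO as negative control.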

Measured: AC50

C/C=C/c1ccc(OC)cc1
not listed: [13]
inactive: all other assays above

CC(C)(C)c1ccccc1
inactive: [3] | [4]

CC(C)COC(=O)CCCCC(=O)OCC(C)C
not listed: [13]
inactive: all other assays above

CC(=O)S[C@H](C(=O)N[C@H]1Cc2ccccc2[C@H]2CCC[C@@H](C(=O)O)N2C1=O)C(C)C
inactive: [3] | [4]

CCCCC(CC)COP(=O)(OCC(CC)CCCC)OCC(CC)CCCC (stereo not given)
not listed: [13]
inactive: all other assays above

CCCCC(CC)COC(=O)CCCCCCCC(=O)OCC(CC)CCCC (stereo not given)
inactive: [3] | [4]

O=C(N[C@@H](c1ccccc1)[C@@H]1CCCCN1)c1cccc(C(F)(F)F)c1Cl
active: [1] 4.39 µM | [2] 4.39 µM | [5] 3.29 µM | [8] 7.65 µM | [9] 5 µM | [10] 5 µM | [11] 5 µM | [12] 9.12 µM
inactive: [3] | [4] | [6] | [7]

CC(N)=O
not listed: [13]
inactive: all other assays above

CN(C)C(=O)NC1(c2ccccc2)CCN(CC[C@@]2(c3ccc(F)c(F)c3)CN(C(=O)c3ccccc3)CCO2)CC1
active: [1] 4.16 µM | [2] 4.14 µM | [5] 4.34 µM | [12] 5 µM
not listed: [13]
inactive: all other assays above

CO[C@@H]1COCC[C@@H]1N[C@@H]1CC[C@@](C(=O)N2CCc3ncc(C(F)(F)F)cc3C2)(C(C)C)C1
inactive: [3] | [4]

Oc1ccccc1O
inactive: [3] | [4]

NC1CCCCC1
inactive: [3] | [4]

CC(C)c1cccc(C(C)C)c1NC(=O)NS(=O)(=O)c1cc(C(C)(C)O)co1
inactive: [3] | [4]

CN(C)CCCN(C)CCCN(C)C
inactive: [3] | [4]

C/C=C/C=C/C(=O)O
inactive: [3] | [4] | [13]

O=NO
inactive: [3] | [4]

Cc1cn([C@H]2C=C[C@@H](CO)O2)c(=O)[nH]c1=O
inactive: [3] | [4] | [13]

O=[Si]=O
inactive: [3] | [4]

CC(=O)OCC(COC(C)=O)OC(C)=O
inactive: [3] | [4]

O=C(O)CC(O)(CC(=O)O)C(=O)O
inactive: [3] | [4]

OCC(O)CO
inactive: [3] | [4]

CCCC[C@H]1CN(CC2CCOCC2)C(=O)OC12CCN(C1(C)CCN(C(=O)c3c(C)ncnc3C)CC1)CC2
inactive: [3] | [4]

CC1(C)C(=O)NC(=O)N1CO
inactive: [3] | [4]

Cn1cnc2c1c(=O)[nH]c(=O)n2C
inactive: [3] | [4]

Nc1nc(Cl)nc2c1ncn2[C@H]1C[C@H](O)[C@@H](CO)O1
inactive: [3] | [4]

CCCCCCC(CCCCCCCCCCC(=O)OCC(COC(C)=O)OC(C)=O)OC(C)=O (stereo not given)
inactive: [3] | [4]

CS(=O)(=O)c1ccc([C@@H](C[C@H]2CCC(=O)C2)C(=O)Nc2cnccn2)cc1Cl
inactive: [3] | [4]

CCCCCCCCCCCCCCOS(=O)(=O)O
inactive: [3] | [4]

S=c1[nH]c2ccccc2s1
inactive: [3] | [4] | [13]

CCCCc1nc2cccnc2n1Cc1ccc(-c2ccccc2-c2nnn[nH]2)cc1
inactive: [3] | [4]

O=C(O)c1[nH]n(-c2ccc(S(=O)(=O)O)cc2)c(=O)c1N=Nc1ccc(S(=O)(=O)O)cc1
inactive: [3] | [4]

CC(=O)[C@@]1(O)CC[C@H]2[C@@H]3CCC4=CC(=O)CC[C@]4(C)[C@H]3CC[C@@]21C
inactive: [3] | [4]

CC(=O)OC1CC(C)OC(C)O1 (stereo not given)
inactive: [3] | [4]

CCCCCCCC(=O)OC
inactive: [3] | [4]

CCCCOC(=O)CCCCC(=O)OCCCC
inactive: [3] | [4]

O=C1NC(=O)C(c2ccccc2)(c2ccccc2)N1
inactive: [3] | [4]

Cc1occc(=O)c1O
inactive: [3] | [4]

CCc1nc(N)nc(N)c1-c1ccc(Cl)cc1
inactive: [3] | [4]

COC(=O)CCC(=O)OC
inactive: [3] | [4]

O=C1c2c(O)cccc2Cc2cccc(O)c21
inactive: [3] | [4]

CCCCC(CC)CO (stereo not given)
inactive: [3] | [4]

Source: PubChem BioAssay (EPA / NIEHS)
